Source: ChEMBL document CHEMBL3433997, “St. Jude Leishmania screening dataset” (2016)

What was measured:
Type in all cases: functional
[1] = target: Solute carrier family 2, facilitated glucose transporter member 1 (Homo sapiens) (UniProt P11166); experiment: ST_JUDE_LEISH: Cytotoxicity at 2uM final concentration against transgenic Leishmania Mexicana promastigotes LmGLUT1 that are glucose transport deficient and complemented with the human glucose transporter GLUT1. Activity is measured by DNA content using SYBR green in vitro
Chain of Solute carrier family 2, facilitated glucose transporter member 1 (Homo sapiens) (P11166 whole entry): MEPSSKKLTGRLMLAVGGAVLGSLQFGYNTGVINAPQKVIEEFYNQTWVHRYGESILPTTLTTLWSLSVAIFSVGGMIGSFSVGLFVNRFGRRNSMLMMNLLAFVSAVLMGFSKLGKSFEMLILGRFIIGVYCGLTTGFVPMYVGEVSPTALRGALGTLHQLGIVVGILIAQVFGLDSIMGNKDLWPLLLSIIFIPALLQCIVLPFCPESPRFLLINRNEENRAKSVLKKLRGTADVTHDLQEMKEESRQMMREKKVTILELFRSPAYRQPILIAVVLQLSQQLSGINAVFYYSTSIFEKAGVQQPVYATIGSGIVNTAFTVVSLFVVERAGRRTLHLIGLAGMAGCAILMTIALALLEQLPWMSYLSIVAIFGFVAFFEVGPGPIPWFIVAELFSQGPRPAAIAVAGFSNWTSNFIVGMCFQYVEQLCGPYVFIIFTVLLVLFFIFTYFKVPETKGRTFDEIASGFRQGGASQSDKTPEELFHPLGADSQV

[2] = target: Hexose transporter 1 (Plasmodium falciparum) (UniProt O97467); experiment: ST_JUDE_LEISH: Cytotoxicity at 2uM final concentration against transgenic Leishmania Mexicana promastigotes LmPfHT that are glucose transport deficient and complemented with the Plasmodium falciparum hexose transporter. Activity is measured by DNA content using SYBR green in vitro
[3] = target: Glucose transporter (Leishmania mexicana) (UniProt O61059); experiment: ST_JUDE_LEISH: Cytotoxicity at 2uM final concentration against transgenic Leishmania Mexicana promastigotes LmGT2 that are glucose transport deficient and complemented with the L. Mexicana glucose transporter 2. Activity is measured by DNA content using SYBR green in vitro

## CCOc1ccc2[nH]c(C)cc(=NN=Cc3cccc(C)n3)c2c1
[1]
  inhibition: 3.19%
[2]
  inhibition: 7.58%
[3]
  inhibition: 2.54%

## COc1ccc(-c2cc(-c3nc4cc(C(=O)N5CCOCC5)ccc4[nH]3)c(=O)n(C)c2)cc1OC
[1]
  inhibition: 2.76%
[2]
  inhibition: 0.74%
[3]
  inhibition: 0.91%

## COc1ccccc1-c1sccc1C(=O)NC1(c2cc(Cl)cc(Cl)c2)CCCC1
[1]
  inhibition: 1.22%
[2]
  inhibition: 0.95%
[3]
  inhibition: 4.85%

## COc1ccc(-c2cncc3ccc(C(=O)NCCCn4ccnc4)nc23)cc1
[1]
  inhibition: 7.45%
[2]
  inhibition: 8.66%
[3]
  inhibition: 7.3%

## CCCNc1ccc2nccc(CCN3CCC(NCc4ccc5c(c4)NC(=O)CS5)CC3)c2n1
[1]
  inhibition: 0.84%
[2]
  inhibition: 3.1%
[3]
  inhibition: 2.43%

## Cc1cc(Nc2ccc(C)c(Cl)c2)n2ncnc2n1
[1]
  inhibition: -2.06%
[2]
  inhibition: -1.7%
[3]
  inhibition: -4.9%

## CCOc1ccc2c(=NN=Cc3cccc(OC)c3OC)cc(C)[nH]c2c1
[1]
  inhibition: 4.91%
[2]
  inhibition: 5.53%
[3]
  inhibition: 6%

## COc1cc2nc(NCCC(C)C)n3nc(-c4ccccc4)nc3c2cc1OC
[1]
  inhibition: -1.19%
[2]
  inhibition: -0.07%
[3]
  inhibition: -1.51%

## CCNc1cc(C(=O)N[C@@H](Cc2ccco2)[C@H](O)CNC2CCCCC2)cc(N2CCCCS2(=O)=O)c1
[1]
  inhibition: 1.99%
[2]
  inhibition: 2.4%
[3]
  inhibition: 2.15%

## Clc1ccc2c(NCCc3ccccn3)ccnc2c1
[1]
  inhibition: 6.58%
[2]
  inhibition: 6.15%
[3]
  inhibition: 6.87%

## CC(C)(C)Cn1cc(-c2ccc(C(=O)NCCc3ccc(S(C)(=O)=O)cc3)cc2)c(N)n1.CC(C)(C)Cn1ncc(-c2ccc(C(=O)NCCc3ccc(S(C)(=O)=O)cc3)cc2)c1N
[1]
  inhibition: 0.21%
[2]
  inhibition: 1.16%
[3]
  inhibition: 2.93%
